These results are taken from PubChem BioAssay AID1259374 (The Scripps Research Institute Molecular Screening Center, 2018).

Screen size: about 650,000 compounds; about 5,900 (0.91%) were called active. No stated cut-off is given here; in the data, active means inhibition above about 50%; inactive means the rest. Many of the other results were omitted from the sample, so actives are more common in it than they were.

Microphthalmia-associated transcription factor (Homo sapiens), sequence (O75030 whole entry, looked up): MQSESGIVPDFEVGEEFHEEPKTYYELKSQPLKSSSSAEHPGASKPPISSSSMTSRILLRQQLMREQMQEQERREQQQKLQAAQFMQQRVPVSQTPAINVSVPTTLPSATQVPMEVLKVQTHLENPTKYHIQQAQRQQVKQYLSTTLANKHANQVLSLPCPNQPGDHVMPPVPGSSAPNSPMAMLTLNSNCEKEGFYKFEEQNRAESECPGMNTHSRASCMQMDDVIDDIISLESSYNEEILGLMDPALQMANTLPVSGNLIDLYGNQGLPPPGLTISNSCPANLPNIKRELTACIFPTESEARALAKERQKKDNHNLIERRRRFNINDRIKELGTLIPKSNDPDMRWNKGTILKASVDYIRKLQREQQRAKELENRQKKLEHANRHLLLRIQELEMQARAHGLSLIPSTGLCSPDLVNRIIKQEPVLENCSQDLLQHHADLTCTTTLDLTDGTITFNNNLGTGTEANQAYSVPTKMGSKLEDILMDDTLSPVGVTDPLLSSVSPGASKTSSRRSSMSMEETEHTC

This assay concerns the target Microphthalmia-associated transcription factor (Homo sapiens) (UniProt O75030). The assay is described as follows: MITF inhibitors, primary screen, biochemical, AlphaScreen, human (AID 1259374).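 Further: 0% = vehicle wells with protein.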 The settings on record: AlphaScreen MITF homodimerization, bead proximity signal; at 2.6 µM; hits give high values. A general note: In Alpha technology, singlet oxygen from a donor bead excites a nearby acceptor bead.
Consider `COC(=O)Cn1cc(-c2ccc([N+](=O)[O-])cc2)nc1SCC(=O)NC(C)(C)C`, for which the inhibition (as a rule, the relative decrease from the control value, in per cent) is -1.03% (inactive).

In the case of `CCOc1cc(CN2CCN(Cc3cccc(OC)c3)C(CCO)C2)ccc1O` (stereo unspecified), the inhibition was -2.92% (inactive).

For `CCOc1ccccc1N1CCN(CC2CC3C=CC2C3)CC1` (stereo unspecified), the inhibition is 4.32% (inactive). As for `COc1cc(CN2CCC(O)CC2)ccc1OCc1ccccc1`, the inhibition is -15% (inactive). For `c1ccc(Oc2cccc(OCCCCn3cncn3)c2)cc1` the value was 73.8% (active); for `N#C/C(=C/c1ccc(-c2ccc3c(c2)C(=O)NC3=O)o1)C(=O)O`, 54.7% (active). In the case of `O=C(NNC(=O)c1cc([N+](=O)[O-])ccc1Cl)c1cccc(Cl)c1`, the inhibition is -0.55% (inactive). With `Cc1cc(-c2ccc(S(=O)(=O)NC3CCC(C)CC3)cc2)on1` (stereo unspecified), the inhibition is 4.94% (inactive). Regarding `C=CCNC(=O)C(=O)Nc1ccccc1CC`, the inhibition is 19.9% (inactive). As for `N#CC1=C(SCC(=O)Nc2cccc(F)c2)NC(=O)CC1c1ccccc1F` (stereo unspecified), the inhibition was 3.64% (inactive).

As to `CC1CCC(C(C)C)C(OC(=O)COC(=O)c2cnccn2)C1` (stereo unspecified), the inhibition is 2.66% (inactive). As to `CC(=O)N(C)c1ccc(NC(=O)COc2cc(C)ccc2C)cc1`, the inhibition is -10.1% (inactive). For `COc1ccc(-c2csc3nc(C)n(N)c(=O)c23)cc1OC` the value was 14.4% (inactive).

`CN(CCc1ccccn1)CC(=O)N1CCc2ccccc21`: the inhibition was 93% (active). `O=C1NC(=O)N(c2ccccc2F)C(=O)/C1=C\c1ccco1`: the inhibition is 40% (inactive). To `NC(=O)c1c(NC(=O)CCC(=O)OCC(=O)Nc2ccccc2Cl)sc2c1CCC2` belongs -2.18% (inactive); to `COCCCN1C(=O)c2cccc3c(C(=O)c4ccccc4)ccc(c23)C1=O`, 64.3% (active); to `COc1cccc(C2C(C(=O)OC(C)C)=C(C)NC3=C2C(=O)CC(c2ccc(Cl)cc2)C3)c1OC` (stereo unspecified), -2.22% (inactive).

As to `O=C(CNC1CCCC1)Nc1ccc(N2CCCC2)cc1`, the inhibition is 6.86% (inactive). Regarding `CN1CCN(CCOCCOc2ccccc2Cl)CC1`, the inhibition was 53.8% (active).

With `O=S(=O)(c1ccc(Br)cc1Cl)N1CCN(CCc2ccncc2)CC1`, the inhibition is 75.3% (active). As to `Cc1cc(OCCCCN2CCOCC2)ccc1C(C)C`, the inhibition was 27.1% (inactive). With `CCNc1nc(NC(C)C)nc(OCCOC(C)=O)n1`, the inhibition was -3.21% (inactive).

Take `O=C(CSc1ccc2nc(-c3ccccc3)cn2n1)Nc1cccc2ccccc12`: the inhibition was -15.1% (inactive). Consider `COc1ccc(CN2CCN(Cc3cc(OC)c(OC)c(OC)c3)CC2)cc1`, for which the inhibition is 70.5% (active). To `Cc1ccccc1S(=O)(=O)Cc1ccc(C(=O)NCCCN2CCCCCC2)o1` belongs -6.96% (inactive). `COc1ccccc1N1C(=O)c2ccc(C(=O)NN3C(=O)c4ccccc4C3=O)cc2C1=O`: the inhibition was 11.1% (inactive).

For the molecule `Cn1c(=NC(=O)CCOc2ccccc2)sc2cc(Br)ccc21`, the inhibition is 3.97% (inactive).

On to `CCOC(=O)C1CCCN(c2c(OCC)c(=O)c2=O)C1` (stereo unspecified), for which the inhibition was -5.33% (inactive). Take `CCOC(=O)CSc1nc2ccc(Cl)cc2n2cnnc12`: the inhibition was -5.55% (inactive). For the molecule `Cc1c(C(=O)Nc2cccc(C(F)(F)F)c2)sc2ncn(C)c(=O)c12`, the inhibition was -1.25% (inactive). `CCOC(=O)c1ccc(NC(=O)CCc2c(C)nc3nc(CN)nn3c2C)cc1`: the inhibition is 6.45% (inactive).

As for `COc1ccc(NC(=O)CN2CCN(S(=O)(=O)c3cc(Cl)ccc3OC)CC2)c(OC)c1`, the inhibition was 6.53% (inactive). For the molecule `C[C@H](O)[C@H]1NC(=O)[C@H]2CN(C(=O)c3ccccc3)CCN2C1=O`, the inhibition was -12.5% (inactive). As for `CC1CN(CCOc2ccccc2[N+](=O)[O-])CC(C)O1` (stereo unspecified), the inhibition was 50.7% (active). To `COc1ccccc1C(=O)N1CCN=C1SCc1cccnc1` belongs -16.8% (inactive); to `COc1ccc2c(c1)CC(c1nc3ccc(-c4cccnc4)cc3o1)CO2` (stereo unspecified), -9.3% (inactive); to `CC(c1ccccn1)N(CCN(C)C)C(=S)Nc1ccccc1F` (stereo unspecified), 58% (active). Consider `O=C(C1CCN(c2nc3ccccc3n3cccc23)CC1)N1CCN(c2ccccn2)CC1`, for which the inhibition is 10.7% (inactive).

With `COc1ccc(C(=O)N2CCN(Cc3cccc(OC)c3OC)CC2)cc1OC`, the inhibition was 44.2% (inactive). For `O=C(NCC(c1cccnc1)N1CCOCC1)c1ccc(F)cc1` (stereo unspecified) the value was -7.05% (inactive); for `Cc1cc(NC(=O)/C=C/C(=O)N(CC(=O)NC2CCCC2)c2ccc(F)cc2)no1`, 75% (active).

In the case of `CSc1ccccc1NC(=O)c1cc2nc(-c3ccc(Br)cc3)cc(C(F)(F)F)n2n1`, the inhibition was -5.34% (inactive). Turning to `CNC(=O)/C(C#N)=C/c1cn(CC(=O)NCCOC)c2ccccc12`, the inhibition was 5.66% (inactive).

In the case of `Cc1ccc(OCCCCNC(C)(C)C)cc1C`, the inhibition was 1.35% (inactive). Take `O=C(Nc1ccc(-c2cn3ccccc3n2)cc1)c1ccc(Br)o1`: the inhibition was 11.4% (inactive).

For `COc1ccc(OCCCC(=O)Oc2ccc(OC)cc2)cc1`, the inhibition was 80.3% (active). Regarding `Oc1c(CN2CCOCC2)ccc(CN2CCOCC2)c1O`, the inhibition was 52% (active). Take `COc1ccc(CN2CCN(Cc3ccccc3OC)CC2)cc1Br`: the inhibition is 77.2% (active). Consider `Cc1ccc2oc(-c3ccc(C)c(NC(=O)c4ccc(Cl)c([N+](=O)[O-])c4)c3)nc2c1`, for which the inhibition was 14.9% (inactive).

In the case of `COc1ccc(S(=O)(=O)N(C)CC(=O)Nc2ccc(F)cc2F)cc1OC`, the inhibition is -13.8% (inactive). On to `CN1CCN(S(=O)(=O)c2ccc(F)c(Cl)c2)CC1`, for which the inhibition is 19.5% (inactive). `CCOc1ccccc1N1CCN(Cc2cc(OC)c(O)c([N+](=O)[O-])c2)CC1`: the inhibition was 55.2% (active).

As to `O=C(NN1C(=O)c2ccccc2C1=O)c1cccc(F)c1`, the inhibition was 69.1% (active).

Regarding `O=C1c2ccccc2-c2ccc(-c3nc(-c4ccccc4)[nH]c3-c3ccccc3)cc21`, the inhibition is -1.27% (inactive). Regarding `CCn1cc(C(=O)N[C@H](C)Cn2nnc3ccccc32)c(=O)c2ccc(C)nc21`, the inhibition was 0.5% (inactive). To `COc1cc(Nc2ncnc3c2nc(N2CCOCC2)n3C(C)C)cc(OC)c1OC` belongs 54.5% (active). Consider `Cn1c(-c2ccccc2)cnc1NCc1cccc(F)c1`, for which the inhibition was 38% (inactive). Regarding `CCOC(=O)c1c(NC(=O)COc2ccc(C)cc2Br)sc2c1CCC(C)C2` (stereo unspecified), the inhibition was 14.2% (inactive). For `CN(Cc1ccccc1)C(=O)Cc1c(C(=O)O)n(C)c2ccccc12` the value was 12.8% (inactive); for `CC1C2Oc3ccccc3C1Oc1ccccc12` (stereo unspecified), 4.85% (inactive). Turning to `CSc1ccccc1N1C(=O)[C@@H]2C[C@H]1CN2C(=O)CCc1ccc2c(c1)OCO2`, the inhibition is -0.38% (inactive).

As for `Cc1cn2c(=O)c(C(=O)Nc3ccc(Br)c(C)c3)cnc2s1`, the inhibition is 3.85% (inactive). As to `CNc1ccccc1C(=O)OCc1ccc([N+](=O)[O-])cc1Cl`, the inhibition is 12.5% (inactive). Turning to `CCS(=O)(=O)N1CCC(N2CCN(c3ccccc3)CC2)CC1`, the inhibition was 11.4% (inactive). In the case of `COc1ccc(Cn2nnc(C(=O)Nc3cccc(Cl)c3)c2N)cc1`, the inhibition was 61.4% (active). As to `CCN(Cc1ccccc1)C(=O)c1cc2c(=O)n3cccc(C)c3nc2n1C`, the inhibition is -25.5% (inactive). Take `O=C(CSc1nc(Nc2ccc(F)cc2)c2ccccc2n1)c1ccc(Cl)cc1`: the inhibition is 10.1% (inactive).

Consider `O=C(Cc1csc(Nc2ccc(Cl)cn2)n1)NCc1ccccc1Cl`, for which the inhibition was 13.2% (inactive). On to `C=CCc1ccccc1OCCN1CCNCC1`, for which the inhibition was 26.5% (inactive).

For the molecule `Cc1cc(OCC(O)CN2CCCC2)ccc1Cl` (stereo unspecified), the inhibition was 8.73% (inactive).

Regarding `COc1cccc(/C=N/Nc2nc(=O)[nH]nc2C)c1OC`, the inhibition is 35% (inactive). Turning to `C/C(=N/NC(=O)Cc1cccs1)c1ccc(Br)cc1`, the inhibition is 7.44% (inactive).

Turning to `Cc1nnc(NC(=O)CSc2nc(C3CCCCC3)nc3ccccc23)s1`, the inhibition was -12.8% (inactive).

Consider `COc1ccc(C(=O)N2CCN(Cc3cccc(OC)c3)CC2)cc1`, for which the inhibition is 45.7% (inactive).

Take `C[C@@H](OCc1ccccc1)[C@@H]1NC(=O)[C@H]2CN(Cc3ccc4ncccc4c3)CCN2C1=O`: the inhibition is 15.9% (inactive). For `COc1cc(CN2CCC(O)CC2)cc(OC)c1OC` the value was 20.4% (inactive); for `COc1ccc(OC)c(-n2nnnc2SCC(=O)N2CCc3ccccc32)c1`, 9.95% (inactive); for `Cc1ccc(N(C2C=CS(=O)(=O)C2)S(=O)(=O)c2ccc(Br)cc2)cc1` (stereo unspecified), 19.4% (inactive). Take `O=C(Nc1nccs1)C(c1ccccc1)c1ccccc1`: the inhibition was -0.78% (inactive).

In the case of `Clc1c(OCCCNCCN2CCOCC2)ccc2ccccc12`, the inhibition is 26% (inactive). For the molecule `O=C(CSc1nnc2ncccn12)N1CCN(c2ccccc2F)CC1`, the inhibition was -5.77% (inactive). For `Cn1c(CC(=O)NNC(=O)CNC(=O)c2ccc(Br)cc2)nc2ccccc21`, the inhibition was 8.22% (inactive).

`O=C(CCS(=O)(=O)c1cccc2nonc12)N1CCCC1`: the inhibition is 11.4% (inactive). For `CCCS(=O)(=O)N1CCN(C(=O)c2cccs2)CC1` the value was 16.3% (inactive); for `CCOC(=O)c1sc(NC(=O)c2ccc(S(=O)(=O)N3CCc4ccccc43)cc2)nc1-c1ccccc1`, 15.2% (inactive); for `CC(=O)NC1(c2ccccc2)CCN(C(=O)N(c2ccccc2)c2ccccc2)CC1`, -5.46% (inactive).

`CC1CCc2sc(NC(=O)c3ccccc3[N+](=O)[O-])c(C#N)c2C1` (stereo unspecified): the inhibition is 11.5% (inactive). `COC(=O)c1ccccc1NC(=O)CC1Nc2cc(C)c(C)cc2NC1=O` (stereo unspecified): the inhibition is 6.95% (inactive).

Take `CCOC(=O)C1=C(C)N=c2s/c(=C\c3c[nH]c4ccccc34)c(=O)n2C1c1ccc(OC)c2ccccc12` (stereo unspecified): the inhibition is 12.2% (inactive). `COc1cc(NC(=O)CSc2nnc(-c3ccoc3C)n2CC(C)C)cc(OC)c1`: the inhibition was 9.5% (inactive).

`COc1ccc(Cn2c(CCC(=O)Nc3cccc(SC)c3)nc3cccnc32)cc1`: the inhibition is -3.6% (inactive). On to `COc1cccc(CN2CCN3C(=O)[C@H]4CCCN4C(=O)[C@H]3C2)c1`, for which the inhibition was -17.2% (inactive).

Regarding `CC1CCN(S(=O)(=O)c2ccc(Cl)c(C(=O)Nc3ccccc3[N+](=O)[O-])c2)CC1`, the inhibition was 51% (active). In the case of `Cc1ccc2c(=O)c(CN3CCN(C)CC3)c(C)[nH]c2c1C`, the inhibition was 10% (inactive).

For the molecule `CCCn1c(SCC(=O)NC2CCCCC2C)nnc1-c1cccnc1` (stereo unspecified), the inhibition was 0.55% (inactive). With `CCc1ccc(NC(=O)CS(=O)CC(=O)N2CCN(c3ccccc3F)CC2)cc1` (stereo unspecified), the inhibition is -10.3% (inactive). For the molecule `CC(C)C(=O)NC(NC(=S)Nc1ccccc1C(=O)O)C(Cl)(Cl)Cl` (stereo unspecified), the inhibition was 9.89% (inactive). Turning to `N=C1/C(=C\c2ccc([N+](=O)[O-])o2)C(=O)N=C2SC(N3CCOCC3)=NN12`, the inhibition was 74.2% (active). For `CC(C)(C)NC(=O)N1CCN(c2cc(N3CCCC3)ncn2)CC1` the value was 5.52% (inactive). To `Nc1c(C(=O)Nc2ccccc2)nnn1Cc1ccc(F)cc1` belongs 3.54% (inactive).
